Bioassay records deposited in PubChem BioAssay by National Center for Advancing Translational Sciences (NCATS).
IL-1B inflam inh = qHTS for Inhibitors of Inflammasome Signaling: IL-1-beta AlphaLISA Primary Screen; THP-1 LPS/ATP IL-1B secretion, AlphaLISA, 16 h; stronger effect = lower value; activity change, % at 57.5 µM; hit rate 4.7% among 360,000; in the data active means activity change below about -50%; inconclusive means mostly about -30% to -49%
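Secreted IL-1B measured by AlphaLISA bead assay after 16 h compound exposure of THP-1 cells; compounds (final up to 57.5 uM) added 1 h before LPS (250 ng/mL) and ATP (1.25 mM) stimulation; lower signal means less secretion.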
HT1080 IDH1KD tx = qHTS for induction of synthetic lethality in tumor cells producing 2HG: qHTS for the HT-1080-IDH1KD cell line; HT-1080 IDH1 knockdown viability, ATP luminescence, 48 h; Potency, µM (titrated, usually from 46.1 µM), inactives show at the highest dose activity, negative = toxicity, actives largely listed as cytotoxic; hit rate 2% among 360,000; AID 686971, 2013;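 further: potency means the concentration at half of the fitted maximal effect; 0% = DMSO wells and -100% = cell-free medium wells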
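HT-1080-IDH1KD cells (IDH1 knocked down), 750/well in RPMI with 5% FBS, treated with compound 48 h at 37 degrees C. Viability by CellTiter-Glo luminescence, normalised to DMSO and no-cell wells; concentration-response curves classed.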
HT1080-NT tox = qHTS for induction of synthetic lethality in tumor cells producing 2HG: qHTS for the HT-1080-NT fibrosarcoma cell line; HT-1080-NT fibrosarcoma viability, CellTiter-Glo ATP luminescence, 48 h; Potency, µM (top dose mostly 46.1 µM), for the others: top-dose activity, negative = less viability, most hits filed as cytotoxic; hit rate 1.6% among 360,000; AID 686970, 2013;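 further: NT is the 2HG producing partner of a matched IDH1 knockdown line; potency means the concentration at half of the fitted maximal effect; 0% = DMSO-treated cells and -100% = media-only wells without cells; nearly all actives have a fitted effect of over 55% in size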
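Fibrosarcoma NT cells, 750 per well in 5% FBS RPMI, were exposed to compound for 48 hours. Viability: CellTiter-Glo luminescence.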
12-LOX inh = Primary qHTS assay for inhibitors of human arachidonate 12S-lipoxygenase (ALOX12): Round 2; purified 12hLO, xylenol orange hydroperoxide absorbance; AID 1671190, 2021; hit rate 1.1% among 580,000; Polyunsaturated fatty acid lipoxygenase ALOX12 (Homo sapiens), P18054; Potency, µM (titrated, usually from 108 µM), for inactives: at the highest dose activity change, negative = inhibition, usual class: inhibitors; further: potency means the concentration at half of the fitted maximal effect
Target sequence (P18054 whole entry, looked up): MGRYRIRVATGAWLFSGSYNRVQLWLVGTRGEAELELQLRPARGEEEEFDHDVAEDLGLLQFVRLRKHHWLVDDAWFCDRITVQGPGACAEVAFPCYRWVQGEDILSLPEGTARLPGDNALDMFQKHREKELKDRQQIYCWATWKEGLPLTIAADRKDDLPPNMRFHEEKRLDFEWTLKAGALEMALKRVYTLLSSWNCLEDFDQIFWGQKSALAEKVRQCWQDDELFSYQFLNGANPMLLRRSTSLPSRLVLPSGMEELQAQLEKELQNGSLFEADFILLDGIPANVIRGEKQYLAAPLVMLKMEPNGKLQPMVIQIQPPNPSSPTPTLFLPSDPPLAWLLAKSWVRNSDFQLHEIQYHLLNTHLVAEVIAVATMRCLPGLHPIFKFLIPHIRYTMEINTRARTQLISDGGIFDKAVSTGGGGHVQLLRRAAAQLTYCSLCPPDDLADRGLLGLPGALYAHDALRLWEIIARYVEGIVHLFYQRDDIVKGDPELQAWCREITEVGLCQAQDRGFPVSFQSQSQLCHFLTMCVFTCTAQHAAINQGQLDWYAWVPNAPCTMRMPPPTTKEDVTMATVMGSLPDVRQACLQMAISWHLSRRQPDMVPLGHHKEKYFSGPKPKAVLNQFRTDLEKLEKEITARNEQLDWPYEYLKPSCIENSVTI
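Purified human 12hLO at 150 nM in 25 mM Hepes, 0.01% Triton X-100, pH 7.0, preincubated 15 min at room temperature with compound. Reaction started with 40 uM arachidonic acid, 30 min at room temperature. Hydroperoxide measured by Fe-xylenol orange, 573/405 nm absorbance ratio.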
DT40 TDP1 no CPT = qHTS for Inhibitors of human tyrosyl-DNA phosphodiesterase 1 (TDP1): qHTS in cells in absence of CPT; DT40 Tdp1-/- hTDP1 cells, no CPT, ATP luminescence, 48 h; Potency, µM (titrated, usually from 46.2 µM), without a hit: top-dose activity change, negative = growth inhibition, hits mostly inhibitors; hit rate 15% among 420,000; AID 686978, 2013; further: potency means the concentration at half of the fitted maximal effect; nearly all actives have a fitted effect of over 55% in size
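DT40 Tdp1-/-;hTDP1 cells, no CPT (DMSO vehicle only), 400 cells/well; compounds pin-transferred; ≥48 hr, 37 °C; CellTiter-Glo 30 min RT dark, luminescence read.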
TDP1 cell CPT = qHTS for Inhibitors of human tyrosyl-DNA phosphodiesterase 1 (TDP1): qHTS in cells in presence of CPT; hit rate 12% among 420,000; Potency, µM (series often up to 46.2 µM), for the others: top-dose activity change, negative = growth inhibition, most hits filed as inhibitors; chicken DT40 Tdp1-/-;hTDP1 cells + 20 nM CPT, ATP luminescence, 48 h; AID 686979, 2013; further: potency means the concentration at half of the fitted maximal effect; nearly all actives have a fitted effect of over 55% in size
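Chicken DT40 Tdp1-/- cells stably complemented with human TDP1 were seeded at 400 cells/well in medium containing 20 nM camptothecin, exposed to pin-transferred compounds, and grown at 37 °C for at least 48 hr. Viability was read as ATP luminescence.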
* marks the source's active call; other numbers are inactive results; ? = inconclusive; / = no result shown; ! = not active in a repeat. The entries come from a sample that favours hits as a whole. Unless noted, the call rests on the fitted dose curve; in most records, active means well fitted curve in the direction sought with a large enough effect; inconclusive means small, poorly fitted or top-dose-only effect, or another doubt; inactive means no such curve, though single readings can be large; an effect the other way counts as inactive or inconclusive. Unless noted, on the % scale 0 is the no-effect control and ±100 the full control effect.

SMILES | IL-1B inflam inh | HT1080 IDH1KD tx | HT1080-NT tox | 12-LOX inh | DT40 TDP1 no CPT | TDP1 cell CPT
COc1ccc([C@@H](C)NC(=O)c2ccc3oc(C(C)C)nc3c2)cc1 | 9 | 17% | 5% | 9% | 16µM* | ?
COc1ccc(S[C@]2(c3nc(C)no3)CC(=O)N(c3ccc(OC)cc3)[C@@H]2c2ccc(OC)cc2)cc1 | / | / | / | 14µM* | / | /
CN[C@H]1CC[C@@H](c2ccc(Cl)c(Cl)c2)c2ccccc21 | -21 | / | 7.3µM* | ? | 15µM* | 15µM*!
CCNC(=O)NC(=O)C(C)N(C)CC(=O)Nc1ccc(O)cc1 (stereo not given) | / | / | / | 9% | / | /
Cc1nn(-c2ccccc2)c(C)c1/C=N/NC(=O)CSc1nnc(-c2ccccc2)n1-c1ccc(Cl)cc1 | ? | -16% | 1% | -3% | 26µM* | ?
COc1cc(Cn2c(=O)sc3ccccc32)ccc1OC(C)C | / | / | / | 5% | 21µM* | ?
C[C@@H]1CNC(=O)c2c(C(=O)NCc3ccc(CNC(=O)OC(C)(C)C)cc3)ncn21 | 1 | 1% | 1% | 13% | 21µM* | ?
O=C(CCc1cccs1)Nc1nc(-c2ccc(Cl)cc2)cs1 | / | / | / | -1% | / | /
Cc1ccc2nc(-c3ccc(NS(=O)(=O)c4ccc(F)cc4)cc3)sc2c1 | -103* | ? | ? | -23% | ? | ?
CC1CCCCN1C(=O)Cn1ncc2c3ccccc3n(Cc3ccccc3F)c2c1=O (stereo not given) | / | / | / | -28% | 9.2µM* | 9.2µM*
O=C(Nc1cccc(OCC(=O)N2CCOCC2)c1)c1cccc([N+](=O)[O-])c1 | 17 | 6% | 2% | -2% | -4% | 0%
CCNC(=O)Nc1ccc(-n2nc(C)c(C(=O)OCC)c2C)nc1 | 6 | 0% | 0% | -5% | ? | 18µM*
Cc1ccc(CCNC(=O)c2cc3sccc3n2Cc2ccc(C)cc2)cc1 | / | / | / | -22% | ? | -25%
CCCCNC(=S)N(C)/N=C/c1ccc(OCC(=O)Nc2c(C)cc(C)cc2C)c(OC)c1 | -9 | ? | -27% | -1% | 8.2µM* | 13µM*
COc1ccc(Br)cc1CN(C)C(=O)c1ccccc1SCC(=O)N1CCCC1 | -53* | -11% | -11% | / | ? | ?
COc1ccc(/C=C2\Oc3cc(OS(=O)(=O)c4ccccc4)ccc3C2=O)cc1 | / | / | / | -4% | / | /
CN(C)C1=NC[C@H](Cc2ccccc2)N1CC1CCCCCC1 | -12 | -26% | -11% | 21% | 15µM* | 5.8µM*
CCCCN(C)C(=O)c1ccc2c(c1)N(Cc1ccc(F)cc1)C(=O)c1ccccc1S2(=O)=O | / | / | / | -6% | 16µM* | 16µM*
CCc1ccc(-n2cnc3cc(C(=O)NCc4ccc(C)cc4)ccc32)cc1 | / | / | / | -23% | 15µM* | 15µM*
Cc1cc(NC(=O)CSc2nc3ccccc3[nH]2)n(-c2ccccc2)n1 | 0 | -11% | -1% | 42% | ? | ?
Cc1ccc(C)c(COC(=O)c2cc([N+](=O)[O-])ccc2N2CCOCC2)c1 | 31 | ? | ? | -24% | ? | ?
C=CCNC(=S)N/N=C/c1ccc(C(F)(F)F)cc1 | -56* | -12% | ? | ? | ? | ?
COc1ccc(C2(CNC(=O)c3ccc(Cl)cc3Cl)CCOCC2)cc1 | / | / | / | -15% | / | /
CCOC(=O)C1CSCCS(=O)(=O)N1Cc1ccc(C)cc1 (stereo not given) | / | / | / | 0% | / | /
C=CC[C@H](CC(=O)N(CCO)Cc1ccccc1)C(=O)NCCOC(=O)[C@@H](CC=C)Cc1ccc(F)cc1 | -10 | -1% | -6% | 7% | ? | ?
SMILES | IL-1B inflam inh | HT1080 IDH1KD tx | HT1080-NT tox | 12-LOX inh | DT40 TDP1 no CPT | TDP1 cell CPT
CC(=O)C[C@H]1c2cc(C(F)(F)F)ccc2S(=O)(=O)N1C1CCCCC1 | ? | -2% | -1% | -10% | 21µM* | 16µM*
CCOc1ccccc1NC(=S)NC1CC2CCC1C2 (stereo not given) | 12 | -1% | 3% | / | 21µM* | ?
Cc1cc2oc(=O)cc(CN3CCN(Cc4ccc5c(c4)OCO5)CC3)c2cc1C | 11 | -3% | -2% | ? | ? | ?
CN(C)c1ccc(NC(=O)c2sc(SCC(=O)Nc3nccs3)nc2N)cc1 | -22 | -2% | -3% | -4% | 16µM* | ?
COc1ccc2sc(N(CCCN(C)C)C(=O)c3ccc(S(=O)(=O)N4CCCc5ccccc54)cc3)nc2c1 | -83* | -24% | -10% | ? | 16µM* | ?
CSCC[C@@H]1NC(=O)c2cc(NC(=O)Cn3ccc4ccccc43)ccc2NC1=O | / | / | / | 35µM* | / | /
Cc1cccc2cc(CN(CC3CCCO3)S(=O)(=O)c3ccc(Cl)cc3)c(=O)[nH]c12 (stereo not given) | / | / | / | 67% | / | /
CC(C)(C)OC(=O)N1CCC(c2c(C(=O)NCCN3CCOCC3)cnn2-c2ccccc2)CC1 | / | / | / | ? | 5.8µM* | 5.8µM*
C=Cc1cccc(CN2CCC(CNS(=O)(=O)C3CC3)C2)c1 (stereo not given) | / | / | / | 44% | / | /
NC(=O)C1(N2CCCCC2)CCN(Cc2ccc(Br)cc2)CC1 | 10 | -2% | 9% | 36% | 16µM* | ?
O=C1c2ccccc2C(=O)c2cc(S(=O)(=O)Nc3ccccc3)ccc21 | 0 | -24% | -1% | -23% | 21µM* | 15µM*
CC(C)Cc1cc(C(=O)N2CCc3onc(-c4ccccc4F)c3C2)on1 | / | / | / | 35% | / | /
Cc1ccc(S(=O)(=O)N(C)C[C@@H]2Oc3ccc(NS(=O)(=O)c4ccccc4)cc3CC(=O)N([C@@H](C)CO)C[C@H]2C)cc1 | 9 | -2% | -14% | -16% | ? | ?
CCOc1ccc(CNC(=O)COc2cc(=O)n(C)c3ccccc23)cc1 | / | / | / | 0% | ? | -4%
Cc1cc(OCC(=O)Nc2ccc(C(=O)OC(C)C)cc2)cc(C)c1Cl | / | / | / | -1% | / | /
CNC(=O)[C@@H]1C[C@H](n2cc(CNC(=O)Nc3ccc(C)c(Cl)c3)nn2)CN1 | / | / | / | 35% | / | /
